Screening results: PubChem, National Center for Advancing Translational Sciences (NCATS)
Hits are enriched below; roughly 11% of the tested compounds scored in any of these assays.
PNC inhibitor = High Content Assay for Compounds that inhibit the Assembly of the Perinucleolar Compartment. PC3M PTB-GFP, PNC prevalence imaging, 16 h; hits give low values. activity change (PNC), negative = inhibition, % at 10 µM. actives 3.1% (n = 140,000). AID 2417, 2010;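 active means readout at or below -70, meaning at least 70% loss of cells showing the perinucleolar compartment, a nuclear body marking cancer cells; inconclusive means readout between -30 and a set limit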
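Read-out is percentage of cells bearing a perinucleolar compartment, from automated 20x imaging of fixed, Hoechst-stained PC3M PTB-GFP cells. Cells were seeded 4 h, then exposed 16 h to compound (23 nl of library stock) in duplicate plates.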
HPGD inh = qHTS Assay for Inhibitors of HPGD (15-Hydroxyprostaglandin Dehydrogenase); actives 4.3% (n = 150,000); purified HPGD, NADH fluorescence kinetic, PGE2 substrate; AID 894, 2007; Potency, µM, usual class: inhibitors; 15-hydroxyprostaglandin dehydrogenase [NAD(+)] (Homo sapiens), P15428
Target sequence (P15428 whole entry, looked up): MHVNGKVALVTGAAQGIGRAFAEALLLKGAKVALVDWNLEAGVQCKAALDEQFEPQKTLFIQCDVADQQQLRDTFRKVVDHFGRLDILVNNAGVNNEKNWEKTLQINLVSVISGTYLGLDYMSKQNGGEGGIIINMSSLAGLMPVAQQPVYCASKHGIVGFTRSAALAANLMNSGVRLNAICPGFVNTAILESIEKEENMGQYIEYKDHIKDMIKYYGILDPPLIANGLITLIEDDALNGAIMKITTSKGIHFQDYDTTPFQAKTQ
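NADH formation kinetics: reaction with 30 uM PGE2 and 1 mM NAD+ (final), 20 nM enzyme, Tris-HCl pH 8 with Tween 20, after 15 min compound preincubation at room temperature. Fluorescence change, last versus first of five reads.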
ALDH1A1 block = qHTS Assay for Inhibitors of Aldehyde Dehydrogenase 1 (ALDH1A1); Aldehyde dehydrogenase 1A1 (Homo sapiens), P00352; Purified ALDH1A1, NADH fluorescence, propionaldehyde substrate; Potency, µM (highest dose often 75.3 µM), usual class: inhibitors; actives 7.3% (n = 220,000)
Hits are given with their value; - = inactive; ? = inconclusive; . = no result given; [ ] = remark or other dose. Unless noted, the call rests on the fitted dose curve; in most records, active means well fitted inhibition curve with a large enough effect (not every such curve was filed as active); inconclusive means small, poorly fitted or top-dose-only effect, or another doubt; inactive means no such curve, though single readings can be large or run the other way.

SMILES | PNC inhibitor | HPGD inh | ALDH1A1 block
CS(=O)(=O)N1CCCC(C(=O)NCCCN2CCc3ccccc3C2)C1 (stereo not drawn) | ? | - | -
COCCn1c(C)cc(C(=O)COc2ccc(C)nc2[N+](=O)[O-])c1C | . | . | 10µM
CC(=O)n1nc(-c2ccco2)nc1SCc1ccccc1 | - | 13µM | -
CCOc1ccc(N(C(=O)Cn2nnc3ccccc32)C(C(=O)NC(C)(C)CC)c2cccn2C)cc1 (stereo not drawn) | - | - | -
CCc1nc(NC(C)C)c2oc3ccccc3c2n1 | -93.8 | - | ?
CCOc1ccc(NC(=O)C2CCC(N3C(=O)C4CC=CCC4C3=O)CC2)cc1 (stereo not drawn) | - | - | 4µM
CCc1ccc(N2CSC3=C(C#N)C(c4cccs4)CC(=O)N3C2)cc1 (stereo not drawn) | - | 13µM | 8.9µM
COCCn1nnnc1SCC(=O)c1ccc(F)cc1 | - | - | -
COc1ccc(-n2cnc3cc(C(=O)NCCN4CCOCC4)ccc32)cc1 | . | . | -
CC(=O)OCC(=O)NCC(=O)c1c[nH]c2ccccc12 | -100.1 | 15.8µM | -
CC(C)Cn1c(Cc2ccccc2)n[nH]c1=S | - | - | 15.8µM
N#Cc1c(N)nc2c(c1-c1ccc(Br)s1)CCCC2 | - | - | -
O=C(CN1CCN(c2ccccn2)CC1)NC1CCCC1 | - | - | 25µM
O=S1(=O)CC(O)C(N2CCCCC2)C1 (stereo not drawn) | - | - | -
S=C(NCCc1ccccc1)NC1CCCCCC1 | ? | - | -
CCN(CC)c1ccc(NC(=O)COc2ccccc2C#N)cc1S(=O)(=O)Nc1ccc(OC)cc1 | - | - | 22µM
COc1ccc(CNC(=O)c2cc(C)nc3ccccc23)cc1OC | . | . | -
CCN=C1SC(CC(=O)Nc2ccc(C(F)(F)F)cc2)C(=O)N1CC (stereo not drawn) | ? | - | -
CC1=Nn2c(nnc2-c2ccco2)SC1 | - | 31.6µM | 17.8µM
CCOC(=O)c1c(C)c(C(=O)Nc2ccc3c(c2)OCCO3)c(C)n1CC | - | - | -
COc1ccc(C(=O)/C=C\N2CCOCC2)cc1 | ? | - | 8.9µM
Cc1ccc2nc(NC(=O)CSc3ncnc4c3oc3ccccc34)sc2c1 | -108 | - | -
Cc1cc(C(=O)CN2C(=O)c3ccccc3S2(=O)=O)c(C)n1-c1ccccc1 | - | - | ?
CCCCC(c1nnnn1Cc1ccco1)N1CCN(C(=O)c2ccco2)CC1 (stereo not drawn) | - | - | 14µM
O=C1CC(C(F)(F)F)=NN1 | . | . | -
SMILES | PNC inhibitor | HPGD inh | ALDH1A1 block
CC(=O)C1=C(O)C(=O)N(Cc2ccccc2)C1c1ccco1 (stereo not drawn) | - | - | ?
O=C(CNC(=O)C12CC3CC(CC(C3)C1)C2)N1CCN(S(=O)(=O)/C=C/c2ccccc2)CC1 | - | . | -
COc1ccccc1NC(=O)c1c(Nc2ccccc2F)sc(C(=O)Nc2cccc(Cl)c2)c1N | - | - | -
N#C/C(=C\c1ccc(-c2ccc(C(=O)O)cc2)o1)C(=O)NCC1CCCO1 (stereo not drawn) | - | ? | ?
Cc1ccc(NC(=O)c2ccc3ccccc3n2)nc1 | - | - | -
Cc1ccc(NS(=O)(=O)c2cccc(C(=O)O)c2)cc1S(=O)(=O)N1CCOCC1 | - | - | ?
O=C1C(Cl)=C(Nc2ccccc2O)C(=O)N1CCc1ccccc1 | ? | 11µM | 4µM
CCOC(=O)C1CCN(C(=O)c2ccc(N(C)S(C)(=O)=O)cc2)CC1 | - | - | -
Cc1cccc(-c2nnc3n2N=C(c2ccccc2Br)CS3)c1 | - | 2.5µM | ?
CCOc1ccc(C(=O)NCCC2=CCCCC2)cc1OCC | . | . | 25µM
Cc1cccc(N(C)S(=O)(=O)c2ccc3[nH]c(=O)c(=O)[nH]c3c2)c1 | - | 14µM | ?
Cc1ccc(SC/C(O)=C(\C#N)c2nc3ccccc3s2)cc1 | - | - | -
COc1ccc(NC(=O)COC(=O)CCCc2c[nH]c3ccccc23)cc1 | - | - | 8.91µM
COc1ccc(CN2CCN(C(=O)c3cccnc3)CC2)cc1Br | - | - | ?
CC(C)C[C@@H]1NC(=O)[C@H](C(C)C)NC(=O)c2cc([N+](=O)[O-])cc(I)c2OCC[C@@H](C(N)=O)NC1=O | - | - | ?
O=C(NCCc1ccccc1)C1CCN(S(=O)(=O)c2ccc(-n3cnnn3)cc2)CC1 | - | - | 14.1µM
O=C(Nc1ccc(Cl)cc1)C1=Cc2ccccc2OC1 | - | - | -
CC1=C/C(=C/N(C)c2ccccc2)C(=O)S1 | - | 32µM | 20µM
O=C(/C=C/c1ccc(F)cc1)c1ccccc1Br | - | - | ?
COc1cc(NS(=O)(=O)c2ccc(NC(=S)NC(=O)c3cccs3)cc2)nc(OC)n1 | ? | - | ?
CN(C)c1ccc(CNC(=O)C2(C)C=CCN2C(=O)c2ccccc2)cc1 (stereo not drawn) | . | - | 17.8µM
c1ccc(OCCN2CCN(Cc3nc(-c4ccc5c(c4)OCO5)no3)CC2)cc1 | . | . | -
Cc1cc(C)nc(/N=C(\N)Nc2ccc(S(=O)(=O)Nc3nccc(C)n3)cc2)n1 | . | . | -
Cc1ccc(S(=O)(=O)Cn2nnnc2C(C(C)C)N2CCc3ccccc3C2)cc1 (stereo not drawn) | ? | - | 10µM
Cc1cc(NC(=O)CN2CCN(c3ccc(O)cc3)CC2)no1 | - | - | ?
SMILES | PNC inhibitor | HPGD inh | ALDH1A1 block
COc1ccc2[nH]cc(CCNc3cc(-c4ccoc4)ncn3)c2c1 | . | - | -
CC(=O)Nc1ccc(S(=O)(=O)N2CCN(S(=O)(=O)N3CCCCC3)CC2)cc1 | . | . | -
COc1ccc(OC)c(S(=O)(=O)Nc2ccc(O)c3ccccc23)c1 | ? | 3.2µM | 3.5µM
COc1ccccc1OCCCCOc1ccccc1F | - | - | -
CCCNC(=O)c1ccc2c(c1)ncn2-c1cc(C)cc(C)c1 | . | . | -
CCN(CC)C(=O)c1ccc(N)cc1 | . | . | -
O=c1[nH][nH]c(-c2ccccc2O)c1C(C[N+](=O)[O-])c1ccc(Br)cc1 (stereo not drawn) | - | - | ?
CC1CC2=C(NC(=S)NC2c2ccc(F)cc2)/C(=C/c2ccc(F)cc2)C1 (stereo not drawn) | - | - | 3.5µM
CCOc1ccc(C(CC(=O)O)NC(=O)c2cccs2)cc1 (stereo not drawn) | - | - | -
O=C(c1ccco1)[C@@H]1[C@@H]2C(=O)N(c3ccc(Br)cc3)C(=O)[C@@H]2C2c3ccccc3C=CN21 (stereo partly drawn) | - | ? | 11.2µM
C=C(C)Cn1c(NCCOC)nc2c1c(=O)[nH]c(=O)n2C | - | - | -
CC(C(=O)N1CCCc2c1c(=O)oc1ccc(O)cc21)N1CCc2ccccc2C1 (stereo not drawn) | - | . | ?
CCCCCCN1C=C/C(=C\C=C(C#N)C#N)c2ccccc21 | ? | - | -
COc1cccc2c(=O)n(CC(=O)N3CCCCC3)ccc12 | - | - | ?
CCOC(=O)c1c(NC(=O)Cc2cccs2)sc(C(=O)NC2CCCCC2)c1C | - | - | -
Cc1ccc(S(=O)(=O)n2nc(-c3ccc(Cl)cc3)nc2NCc2ccco2)cc1 | - | - | 3.5µM
CCC(C)NC(=O)Cn1c(=O)n(CCCCC(=O)NCc2ccco2)c(=O)c2ccccc21 (stereo not drawn) | - | - | -
